The values that follow come from PubChem BioAssay AID1030 (National Center for Advancing Translational Sciences (NCATS), 2008).

In all, about 220,000 compounds went through this assay and about 16,000 (7.3%) were called active. Where a call stands in place of a potency, no number is given. Another 25% or so got no clear call; they are omitted. Calls follow the shape of the dose curve; as a rule, active = well fitted inhibition curve with a large enough effect (not every such curve was filed as active); inconclusive = small, poorly fitted or top-dose-only effect, or another doubt; inactive = no such curve, though single readings can be large or run the other way. The sample as a whole holds a higher share of actives than the screen did.
Potency is read from the fitted curve at half-maximal effect.

Chain of Aldehyde dehydrogenase 1A1 (Homo sapiens) (P00352 whole entry, looked up): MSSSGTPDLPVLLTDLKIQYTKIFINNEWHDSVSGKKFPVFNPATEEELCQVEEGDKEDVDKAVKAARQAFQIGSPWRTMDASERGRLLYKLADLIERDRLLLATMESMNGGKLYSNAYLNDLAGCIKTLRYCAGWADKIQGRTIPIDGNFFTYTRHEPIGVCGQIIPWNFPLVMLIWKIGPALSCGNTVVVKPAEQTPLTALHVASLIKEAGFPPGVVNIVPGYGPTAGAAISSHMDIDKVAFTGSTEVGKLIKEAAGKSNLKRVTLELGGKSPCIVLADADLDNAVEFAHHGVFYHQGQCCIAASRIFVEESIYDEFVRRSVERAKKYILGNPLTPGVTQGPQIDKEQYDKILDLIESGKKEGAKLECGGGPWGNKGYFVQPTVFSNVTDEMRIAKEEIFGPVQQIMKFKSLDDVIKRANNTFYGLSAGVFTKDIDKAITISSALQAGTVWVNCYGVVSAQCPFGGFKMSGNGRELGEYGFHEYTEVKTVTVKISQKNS

This test concerns the target Aldehyde dehydrogenase 1A1 (Homo sapiens) (UniProt P00352). The test is described as follows: qHTS Assay for Inhibitors of Aldehyde Dehydrogenase 1 (ALDH1A1). As to conditions: Purified ALDH1A1, NADH fluorescence, propionaldehyde substrate; series mostly up to 75.3 µM. For orientation: qHTS replaces the single test concentration by a dilution series.
For `O=S(=O)(Nc1cc(S(=O)(=O)N2CCOCC2)ccc1N1CCCC1)c1cccs1`, the Potency is 0.398 µM (active).
In the case of `Cc1nc(-c2ccccc2)sc1C(=O)/C=C/c1ccccc1`, the Potency is 3.55 µM (active).
Regarding `OCCC#Cc1ccc(CN2CCN(Cc3ccsc3)C(CCO)C2)cc1` (centres undefined), the Potency entry is “inactive”.
Then `N#CCCN1CCN(S(=O)(=O)c2ccc(S(=O)(=O)NC3CC3)cc2)CC1`, with “inactive”; and `CCO[C@@H]1OC(C(=O)N2CCOCC2)=C[C@H](C)[C@H]1CCCO`, with “inactive”; and `CC(C)NC(=O)CSc1nnc(COc2ccccc2Cl)o1`, with “inactive”.
As for `Cc1ccccc1NC(=O)CN1C(=O)N/C(=C\c2cccn2-c2cccc(C(=O)O)c2)C1=O`, the Potency entry was “inactive”.
As for `COC(=O)C1=C(C)N(C(C)c2ccccc2)C(=O)/C1=C\c1ccco1` (centres undefined), the Potency entry was “inactive”.
In the case of `O=C(/C=C/NCc1ccc(F)cc1)c1ccccc1` it was “inactive”; in that of `N=c1c2c3c(sc2ncn1N)CCCC3`, “inactive”; in that of `Cc1ccccc1OC(=O)Cn1c(C(F)(F)F)nc2ccccc21`, “inactive”.
With `CCCCCCCCC(=O)NCCOc1ccccc1`, the Potency result is “inactive”.
Regarding `CC1CCN(C(=S)c2ccc(-c3ccc(Cl)cc3Cl)o2)CC1`, the Potency was 28.2 µM (active).
In the case of `CCOC(=O)c1sc(NC(=O)COc2ncnc3ccccc23)c(C(=O)OCC)c1C` it was “inactive”; in that of `O=C(/C=C/c1ccccc1)c1ccccc1O`, “inactive”; in that of `COC(=O)C(C)NC(=O)COc1ccc2ccccc2c1` (centres undefined), “inactive”.
In the case of `CC(C)CNC(=O)C(=O)Nc1ccc(N(C)C)cc1` it was “inactive”; in that of `O=C(C1CC1)N1N=C2CCCCC2C1(O)C(F)(F)F` (centres undefined), “inactive”; in that of `CCOc1ccc(NC(=O)CSc2nc3c(c(=O)n2-c2ccccc2OC)SCC3)cc1`, 17.8 µM (active).
Then `CN(C)S(=O)(=O)c1ccc(NC(=O)N2CCOCC2)cc1`, with “inactive”.
As for `Cc1ccc(NC(=O)CC2C(=O)N(Cc3ccccc3)C(=S)N2NC(=O)c2cccc(F)c2)c(C)c1` (centres undefined), the Potency entry was “inactive”.
Turning to `CC(Nc1nc(N2CCCC2)nc2ccccc12)c1ccccc1` (centres undefined), the Potency result is “inactive”.
In the case of `CCn1c2ccccc2c2cc(NC(=O)CNC)ccc21` it was 25.1 µM (active); in that of `COc1ccccc1Oc1ccc(S(=O)(=O)Nc2cccnc2)cc1`, “inactive”.
As for `Cc1ccc(CNC(=O)CC2Sc3ccccc3NC2=O)cc1` (centres undefined), the Potency entry is “inactive”.
For `CCN(CC)S(=O)(=O)c1cccc(-c2n[nH]c(=S)n2/N=C/c2ccc(C(=O)OC)cc2)c1`, the Potency is 22.4 µM (active).
In the case of `COc1ccc(Cn2nnc3c(=O)[nH]c(C4CCN(C(=O)c5ccccc5Cl)CC4)nc32)cc1` it was 14.1 µM (active).
With `COc1ccc(OCCCC(=O)NCCc2ccccc2)cc1`, the Potency entry is “inactive”.
For the compound `COc1cc(/C=N\Nc2ccc([N+](=O)[O-])cn2)ccc1OCC(=O)O`, the Potency result is “inactive”.
In the case of `CC(=O)c1ccc(NC(=O)N[C@@H](Cc2ccccc2)C(=O)O)cc1`, the Potency entry is “inactive”.
In the case of `N#C/C(=C/c1cccc([N+](=O)[O-])c1)c1nnc2n1CCCCC2` it was 20 µM (active).
As for `CCOc1ccc(CCNC(=O)C(CC)n2nc(C)n3c(cc4sccc43)c2=O)cc1OCC` (centres undefined), the Potency was 31.6 µM (active).
Turning to `CC(NC(=O)COC(=O)c1ccc2c(c1)OCO2)c1ccccc1` (centres undefined), the Potency result is “inactive”.
In the case of `CC1CCN(CCC(=O)Nc2ccccc2)CC1` it was “inactive”.
Then `O=C(Nc1nc(-c2cccnc2)cs1)c1ccccc1F`, with “inactive”; and `COc1cccc(NC(=S)N(CCc2c(C)[nH]c3ccccc23)Cc2ccco2)c1`, with “inactive”; and `Cc1ccc(C(=O)N/N=C\c2cc(Br)c(Br)o2)cn1`, with “inactive”.
In the case of `CCN(CC)C(=O)c1sc(NC(=O)c2ccco2)c(C#N)c1C` it was “inactive”.
`CC(C)c1csc(CN2CCC(CO)(Cc3ccccc3)CC2)n1`: the Potency entry was “inactive”.
Consider `Cc1ccc(NC(=O)C(=O)NCc2ccco2)c(C)c1`, for which the Potency result is “inactive”.
In the case of `Cc1ccc(SCC(=O)NC(=O)NCc2ccco2)c(C)c1` it was 22.4 µM (active); in that of `Cc1ccnc2nc(C(=O)Nc3nnc(-c4ccccc4)o3)nn12`, “inactive”; in that of `Cc1ccc(C(C)(C)C)c(OCCCCN2CCCC2)c1`, “inactive”.
For the compound `Cc1cc(Cl)c(S(=O)(=O)NCC2CCCO2)cc1OCC(N)=O` (centres undefined), the Potency result is “inactive”.
Consider `O=C1Nc2cc(Cl)c(Cl)cc2N(O)N1c1ccccc1Cl`, for which the Potency entry was “inactive”.
Then `CCOC(=O)N/N=C/c1cccnc1`, with “inactive”; and `Cc1ccc(/C=C/C(=O)Nc2cc(S(=O)(=O)N3CCCCCC3)ccc2OCC(F)(F)F)o1`, with 28.2 µM (active).
Then `Cc1ccccc1CN1C[C@@H]2C[C@@H](c3ccc4nsnc4c3)N3CCC[C@@]23C1=O`, with “inactive”.
In the case of `Cc1ccc(-c2c[n+](=O)c3c(n2[O-])CCC3)cc1` it was “inactive”; in that of `Cc1ccc(C(=O)OC2CCCN(C)C2)cc1` (centres undefined), “inactive”.
Take `COc1ccc(/C=N/NC(=O)c2ccc(Cl)cc2)cc1COC(C)=O`: the Potency result is “inactive”.
In the case of `O=C(O)c1ccc(NS(=O)(=O)c2ccc3c(c2)C(=O)c2cc(S(=O)(=O)Nc4ccc(C(=O)O)cc4)ccc2-3)cc1` it was “inactive”.
In the case of `COc1cc(NC(=O)COc2ccccc2Cl)ccc1NC(=O)C(C)C` it was “inactive”.
In the case of `Cc1ccc2nc(-c3ccncc3)cc(C(=O)Nc3ccc(OC(F)F)cc3)c2c1` it was “inactive”; in that of `CCc1ccc(C(=O)OCC(=O)NCC(F)(F)F)cc1`, “inactive”; in that of `O=C(O)/C=C/C(=O)Nc1ccc(F)cc1F`, 25.1 µM (active).
Regarding `COc1ccc(C(=O)Nc2cccc(S(C)(=O)=O)c2)cc1`, the Potency result is “inactive”.
Then `COCCn1c(CN2CCC(Cc3ccccc3)CC2)nc2c1c(=O)n(C)c(=O)n2C`, with “inactive”; and `Cc1ccc(-c2cn(S(=O)(=O)c3cccc([N+](=O)[O-])c3)nc2N)cc1`, with “inactive”.
As to `COc1cccc(OC)c1C(=O)OCC(=O)/C(C#N)=C(\C)N`, the Potency result was “inactive”.
In the case of `O=C(CSc1nc(-c2ccccc2)cs1)Nc1cccc([N+](=O)[O-])c1`, the Potency result was “inactive”.
For the compound `CC(C)Nc1ncnc2c1nnn2Cc1ccccc1`, the Potency is 12.6 µM (active).
Then `O=C(O)Cc1csc(-c2cccc(Oc3ccccc3)c2)n1`, with “inactive”.
Then `CN(C)CC(C)(C)CNC(=O)c1cc(Br)cc(Br)c1O`, with “inactive”; and `Cc1cccc(NC(=O)c2nnn(-c3cccc(C(F)(F)F)c3)c2N)c1`, with “inactive”; and `O=C(COC(=O)CNS(=O)(=O)c1ccccc1)NC12CC3CC(CC(C3)C1)C2`, with “inactive”.
For the compound `O=C(CNC(=O)c1cc(=O)[nH]c2ccccc12)Nc1ccc(F)c(F)c1`, the Potency entry is “inactive”.
With `S=c1[nH]nc(Nc2ccccc2)s1`, the Potency is 6.31 µM (active).
Regarding `Cc1ccc(C(=O)NCCNC(=O)c2ccccc2)cc1`, the Potency entry was “inactive”.
Consider `S=c1[nH]nc(-c2ccncc2)n1/N=C/c1ccccc1Cl`, for which the Potency entry was “inactive”.
In the case of `Cc1ccc2nsnc2c1S(=O)(=O)N1CCCC1C(=O)O` (centres undefined) it was “inactive”.
In the case of `COC(=O)C1=C(C)NC2=C(C(=O)c3ccccc32)C1c1ccc(-c2ccc(C(=O)O)cc2)o1` (centres undefined) it was 3.16 µM (active); in that of `CCc1ccccc1N1C(=O)C2C3CC(=O)C(c4ccccc43)C2C1=O` (centres undefined), “inactive”.
In the case of `Cc1ccc(N(C(=O)Cc2cccs2)C2C=CS(=O)(=O)C2)cc1Cl` (centres undefined) it was “inactive”; in that of `O=C(CCCn1c(=O)c2sccc2n(CC(=O)NCC2CCCO2)c1=O)NCc1ccco1` (centres undefined), “inactive”; in that of `Cc1csc(NC(=O)CSc2ccc(-c3ccc(F)cc3)nn2)n1`, “inactive”.
Consider `CCn1c(=O)cc(SCC(=O)NCCC2=CCCCC2)c2ccccc21`, for which the Potency is 14.1 µM (active).
Take `CC1CCCN(C(=O)Cn2c(=O)oc3ccccc32)C1` (centres undefined): the Potency entry was “inactive”.
In the case of `CC(C)c1nc2sc3c(c2c(=O)n1N)CC(C)(C)OC3` it was “inactive”; in that of `c1ccc2cc(OCCN3CCCC3)ccc2c1`, “inactive”.
`COc1ccc(C(=O)N2CCC(C(=O)Nc3ccc(C)cc3)CC2)cc1`: the Potency result was “inactive”.
Then `S=c1ccc2ccccc2[nH]1`, with 25.1 µM (active).
In the case of `O=C(O)C1CC=CCC1C(=O)Nc1ccccc1C(=O)N1CCN(c2ccccc2)CC1` (centres undefined) it was “inactive”.
In the case of `CCOc1cc(NC(=O)c2ccccn2)c(OCC)cc1NC(=O)c1ccc(OC)cc1`, the Potency result is “inactive”.
In the case of `CCc1ccc(NC(=O)C(=O)N/N=C(\C)CC(=O)NCCOC)cc1` it was “inactive”; in that of `CCn1c(CSc2ncccn2)nnc1SCC(=O)N1c2ccccc2CC1C` (centres undefined), 25.1 µM (active); in that of `O=C1CC(c2ccccc2)C(=O)N1c1cccc(O)c1` (centres undefined), “inactive”.
Then `CCOc1ccccc1C(=O)NCc1ccco1`, with “inactive”; and `O=C1CCN(C(=S)NCCc2ccccc2)CC1`, with “inactive”; and `Cc1cc(C)n(Cc2cnc(N3CCOCC3)s2)n1`, with “inactive”.
Then `CS(=O)(=O)N1CCN(C(=O)Cc2ccccc2)CC1`, with 8.91 µM (active); and `CN1CCN(C(=O)N2c3ccccc3CCc3ccccc32)CC1`, with “inactive”.
As to `O=C(NCC(=O)N(CC1CCCO1)C(C(=O)NC1CCCCC1)c1ccccc1)c1ccco1` (centres undefined), the Potency entry was “inactive”.
Then `Cc1c(N=Nc2ccc(N(C)C)cc2)c(=O)n(-c2ccccc2)n1C`, with “inactive”; and `O=C(CSc1ccccn1)Nc1nc2c(ccc3ccccc32)s1`, with “inactive”.
In the case of `Cc1cc(/C=C(/C#N)C(=O)Nc2ccc(Cl)cc2)c(C)n1-c1cccnc1` it was “inactive”; in that of `Cn1nc(C(F)(F)F)c2cc(C(=O)N3CCOCC3)sc21`, “inactive”; in that of `CCOC(=O)CN(C)Cc1c[nH]c2ccccc12`, 22.4 µM (active).
Turning to `O=C(CNS(=O)(=O)c1ccc(Br)s1)N1CCN(C(=O)c2ccco2)CC1`, the Potency was 39.8 µM (active).
Then `CN1CCC(OC(=O)COc2ccc(Cl)cc2Cl)CC1`, with “inactive”; and `CCCC(=O)Nc1nc2ccc(NC(=O)c3c(F)c(F)c(OC)c(F)c3F)cc2s1`, with “inactive”.
In the case of `O=C(N/N=C/c1c(Cl)[nH]c2ccccc12)c1sc2ccccc2c1Cl` it was “inactive”.
In the case of `CCOCCCNCc1ccc(OCc2ccc(F)cc2)c(OC)c1` it was “inactive”.
For `Cc1ccccc1CS(=O)(=O)CC1(O)CCN(C(=O)c2cccc(C(F)(F)F)c2)CC1`, the Potency result is “inactive”.
On to `C/C=C/c1ccc(OCCOc2ccc(C=O)cc2OC)c(OC)c1`, for which the Potency result is “inactive”.
Consider `CCc1n[nH]c(=S)n1/N=C/c1c[nH]c2ccc(Br)cc12`, for which the Potency entry was “inactive”.
In the case of `O=C(CNS(=O)(=O)c1ccccc1)NCC(=O)OCc1ccccc1F` it was “inactive”; in that of `CCN(CC)CCNc1nc(-c2ccc(OC(F)F)cc2)c(C)s1`, “inactive”.
Then `Cc1ccc2[nH]c3c(c2c1)CN(C(=O)CN1CCN(c2ccccc2)CC1)CC3`, with 17.8 µM (active).
In the case of `CCc1cc2cc(OC)ccc2nc1SCC(=O)Nc1cc(OC)c(OC)cc1C(=O)O` it was “inactive”; in that of `CCCNC(=O)CN(Cc1ccccc1F)S(=O)(=O)c1ccc(C)cc1`, “inactive”.
On to `CCOC(=O)c1cccc(NC(=O)CCOc2ccccc2)c1`, for which the Potency entry was “inactive”.
Consider `Cc1onc(-c2ccccc2)c1C(=O)N=C(N)c1ccc(Cl)cc1`, for which the Potency result was “inactive”.
Then `O=S(=O)(NCC1CCCO1)c1cnc(Cl)c(Cl)c1` (centres undefined), with 3.55 µM (active).
